This is an account of results in PubChem BioAssay.

Activity calls are given as the source filed them.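 How the source made its calls, unless noted: active means visually confirmed hit in the image check and inhibition above 20%; inconclusive means visually confirmed hit but inhibition not above 20%; inactive means no visual hit in the image check.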

Test [1] is described as follows: inhibitors of TNFa-induced NFkB p65 translocation, primary screen, imaging, HUVEC, MLSMR starter and 10KST1 sets (AID 438;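 active means inhibition above 20% together with a positive visual image hit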;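 further: compound added about 3h40 before a 20 min TNFalpha stimulation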;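 on inhibition: signal is the nuclear over cytoplasmic p65 intensity ratio per well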). As to conditions: HUVEC TNFa-induced p65 nuclear translocation; cell count: measured here: nuclei count (cytotoxicity indicator), at 2.08 µM; inhibition: at 2 µM, stronger effect = higher value, 0% TNFa-plus-vehicle, 100% no-TNFa wells.
Test [2] is described as follows: reduction of polyQ htt aggregates in cells – imaging, exon1htt(103Q)mCFP cells, high-content imaging, primary screen (AID 483;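 active means visual image review flags a hit and inhibition of aggregation exceeds 20%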;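 further: compound exposure lasted 3 days before fixation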;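 on nuclei count: percent of the per-plate median nuclei count of sample wells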). As to conditions: exon1htt(103Q)mCFP cell line, aggregate imaging, at 2 µM; inhibition of aggregation: stronger effect = higher value; nuclei count: measured here: cell count, toxicity.
A short description of test [3]: endothelial E-selectin expression blockers – imaging, HUVEC, immunofluorescence, MLSMR starter and 10KST1 sets, primary screen (AID 487).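 On inhibition: signal is fraction of cell area covered by stained E-selectin grains.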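 On nuclei count: 100% = median nuclei count of all wells on the same plate.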 As to conditions: HUVEC TNFalpha-induced E-selectin immunofluorescence imaging, at 2 µM; inhibition: stronger effect = higher value; nuclei count: measured here: cell number, toxicity.
A short description of test [4]: Primary imaging screen for DUSP6 inhibitors that restore phospho-Erk in transfected HeLa cells, chemical complementation (AID 609;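 active means compounds giving at least 50% inhibition in the cell-based MKP-3 phosphatase rescue imaging test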;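 on inhibition: phospho-Erk level distribution per well compared with pooled transfected vehicle control wells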). The settings on record: HeLa MKP-3 transfected, phospho-Erk imaging KS statistic, at 10 µM, cells stimulated with TPA for 15 min.
Test [5] addresses Dual specificity protein phosphatase 6 (Homo sapiens) (UniProt Q16828). The test is described as above. The settings on record: HeLa MKP-3 transfected, phospho-Erk imaging KS statistic; at 10 µM; stronger effect = higher value; cells stimulated with TPA for 15 min.
The target of test [6] is Voltage-gated potassium channel subunit beta-2 (Rattus norvegicus) (UniProt P62483). The experiment in a line: inhibitors of rat Kvbeta2 reductase activity – biochemical, NADPH fluorescence, primary screen (AID 622;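 active means fluorescence slope higher than the sample average by over 3 SD, cut at about -0.22 in these data, passing the limit was not always enough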;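 further: slope of raw intensity against log time taken from 70 to 1610 s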). The settings on record: recombinant KvBeta, 4-cyanobenzaldehyde reduction, at 10 µM, stronger effect = higher value.
Test [7] has the same target. The experiment in a line: enhancers of rat Kvbeta2 NADPH turnover – biochemical, NADPH fluorescence, primary screen (AID 623;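 active means NADPH fluorescence slope more negative than the mean of all samples by about 3 SD, 99.7% confidence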;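 further: fluorescence intensity change per second fitted from 20 to 320 s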). As to conditions: Recombinant KvBeta, NADPH fluorescence decrease slope, 10 min; at 10 µM; stronger effect = lower value.
Test [8] concerns the target Alpha-2C adrenergic receptor (Homo sapiens) (UniProt P18825). Nature of the test: compounds altering alpha2C-coupled GIRK flux – cell-based, HEK293 alpha2C/GIRK1/2, thallium flux, primary screen (AID 624;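 active means fluorescence slope after compound addition differing from the mean of all screened samples at 99.7% confidence, in either direction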;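 further: slope of fluorescence ratio to pre-addition baseline per second over 15 to 24 s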). The settings on record: thallium flux BTC fluorescence, at 10 µM, actives lie on both sides.
Test [9] in a line: loss of swimming-algae plug formation – whole organism, Chlamydomonas reinhardtii, WT vs cilia-less mutant, absorbance, 96-well, primary screen (AID 463189;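 active means inhibition at or above 50% relative to wild type and mutant plate controls; inactive means inhibition below 50%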;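 further: 0% = wild type cc124 cells in DMSO and 100% = ciliumless bld1 mutant cells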). The settings on record: Chlamydomonas reinhardtii gravitaxis, OD600 absorbance, 2 days; at 10 µM; stronger effect = higher value.
The nature of test [10]: blockers of RIG-like receptor reporter activation – cell-based, Sendai virus stimulus, luciferase, 10K MLSCN set, TLR/RLR signaling modifier project, primary screen (AID 602276;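 active means inhibition at or above 50% at 10 µM; inactive means inhibition below 50%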;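 further: firefly luciferase from ISG56 promoter only with Renilla not read in this screen; 0% = Sendai virus plus DMSO and 100% = medium plus DMSO without virus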). As to conditions: HEK293 RL24 IRF3 luciferase reporter, at 10 µM, stronger effect = higher value.
Test [11] is described as follows: TLR3 IRF3 reporter activation blockers – cell-based, poly I:C stimulus, luciferase, 10K MLSCN set, primary screen (AID 602277;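 active means inhibition of the reporter signal at or above 50%; inactive means inhibition below 50%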). The settings on record: HEK293-TLR3 RL24 IRF3 luciferase reporter, at 10 µM, stronger effect = higher value.
Test [12] addresses Muscarinic acetylcholine receptor M4 (Homo sapiens) (UniProt P08173). The experiment in a line: M4-linked GIRK flux change, two-sided – cell-based, HEK293 M4/GIRK, thallium flux, BTC-AM, M4 allosteric agonist project, primary screen (AID 625;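 active means fluorescence slope after compound addition differing from the mean of all tested samples at 99.7% confidence, mostly higher but some lower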;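 further: thallium influx through GIRK channels coupled to M4 in HEK293 cells with BTC-AM dye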). The settings on record: at 10 µM, actives lie on both sides.
Test [13] can be described thus: inhibitors of larval lipid processing in zebrafish, primary screen, whole organism, PED6 fluorescence, gall bladder and intestine (AID 686;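 active means a full or partial loss of lipid-probe fluorescence in the fish gall bladder, intestine or both, judged by eye; inactive means no fluorescence loss, or compound toxic to the fish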;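 further: larvae 5 to 7 days old with five fish per well; signal comes from phospholipase A2 cleavage of quenched PED6 carried via bile; overnight exposure to compound and PED6 before scoring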). The settings on record: Zebrafish larvae PED6 lipid processing, fluorescence scoring; screened at 20 µM (by protocol).
The mark [14] stands for this setting: measured here: cell density z-score.
[15] abbreviates: measured here: nuclear c-Myc green intensity z-score.
Setting [16] is: measured here: nuclear pErk red intensity z-score, stronger effect = higher value.

Sequence of Alpha-2C adrenergic receptor (Homo sapiens) (P18825 whole entry, looked up): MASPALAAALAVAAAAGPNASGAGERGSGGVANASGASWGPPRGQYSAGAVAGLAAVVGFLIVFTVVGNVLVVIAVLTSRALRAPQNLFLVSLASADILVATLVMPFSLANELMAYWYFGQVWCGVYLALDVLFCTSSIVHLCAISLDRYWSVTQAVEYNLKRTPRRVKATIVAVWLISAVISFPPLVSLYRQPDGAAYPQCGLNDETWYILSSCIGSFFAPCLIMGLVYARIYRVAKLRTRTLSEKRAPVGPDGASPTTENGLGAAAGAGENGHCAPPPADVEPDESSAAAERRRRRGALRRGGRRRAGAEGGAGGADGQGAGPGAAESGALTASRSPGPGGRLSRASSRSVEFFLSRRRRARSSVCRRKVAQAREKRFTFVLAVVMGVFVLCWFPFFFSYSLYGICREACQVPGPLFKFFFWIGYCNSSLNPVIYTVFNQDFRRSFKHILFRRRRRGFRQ
Sequence of Dual specificity protein phosphatase 6 (Homo sapiens) (Q16828 whole entry, looked up): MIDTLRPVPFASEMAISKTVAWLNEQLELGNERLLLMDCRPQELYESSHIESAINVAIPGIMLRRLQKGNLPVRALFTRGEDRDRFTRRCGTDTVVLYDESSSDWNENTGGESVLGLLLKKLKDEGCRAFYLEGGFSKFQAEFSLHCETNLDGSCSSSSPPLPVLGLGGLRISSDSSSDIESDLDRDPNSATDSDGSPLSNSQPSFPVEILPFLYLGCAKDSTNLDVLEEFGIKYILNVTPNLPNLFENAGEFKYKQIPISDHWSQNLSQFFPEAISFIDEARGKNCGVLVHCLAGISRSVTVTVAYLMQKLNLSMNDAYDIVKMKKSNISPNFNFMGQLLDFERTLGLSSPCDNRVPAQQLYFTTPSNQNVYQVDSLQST
Sequence of Voltage-gated potassium channel subunit beta-2 (Rattus norvegicus) (P62483 whole entry, looked up): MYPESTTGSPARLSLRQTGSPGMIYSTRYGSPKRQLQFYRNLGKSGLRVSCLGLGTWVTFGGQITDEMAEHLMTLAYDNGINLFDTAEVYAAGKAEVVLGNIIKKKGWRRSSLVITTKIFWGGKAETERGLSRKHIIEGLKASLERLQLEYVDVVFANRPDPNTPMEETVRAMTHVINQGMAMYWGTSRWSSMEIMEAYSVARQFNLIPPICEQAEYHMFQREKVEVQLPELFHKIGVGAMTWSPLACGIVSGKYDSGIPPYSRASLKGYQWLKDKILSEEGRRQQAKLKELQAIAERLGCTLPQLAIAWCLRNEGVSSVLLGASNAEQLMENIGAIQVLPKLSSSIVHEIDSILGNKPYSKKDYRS
Sequence of Muscarinic acetylcholine receptor M4 (Homo sapiens) (P08173 whole entry, looked up): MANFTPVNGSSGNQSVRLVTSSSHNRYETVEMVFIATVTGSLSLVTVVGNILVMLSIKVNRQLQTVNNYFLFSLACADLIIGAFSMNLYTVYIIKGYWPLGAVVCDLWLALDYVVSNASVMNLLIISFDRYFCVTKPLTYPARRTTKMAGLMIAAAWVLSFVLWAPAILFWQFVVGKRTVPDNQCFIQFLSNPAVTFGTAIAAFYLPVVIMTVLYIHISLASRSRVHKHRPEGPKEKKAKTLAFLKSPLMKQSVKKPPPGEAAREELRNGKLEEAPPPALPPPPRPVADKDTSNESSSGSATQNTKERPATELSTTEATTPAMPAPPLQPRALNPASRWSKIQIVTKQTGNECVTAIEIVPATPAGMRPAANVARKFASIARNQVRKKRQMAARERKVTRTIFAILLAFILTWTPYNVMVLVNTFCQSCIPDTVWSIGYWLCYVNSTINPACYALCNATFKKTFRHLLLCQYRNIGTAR

By inhibition is commonly meant the drop in the measured response relative to a control, in per cent. With `Cc1c(C)c2cc(Cl)c(O)c(CN3CCCCC3)c2oc1=O`, the cell count in test [1] stood at 393. The inhibition was 1.3% (inactive) in test [1]; -14.6% (inactive) in test [3]; 5.26% (inactive) in [5]; 20.3% (inactive) in [9]; 4.19% (inactive) in test [10]; 6.59% (inactive) in test [11]. For the same molecule, the inhibition of aggregation in [2] is -11.8% (inactive). Also, the nuclei count in test [2] was determined as 100%; in [3] it was 124%. Also, the z-score in [4] (setting [14]) was 0.378; in test [4] (setting [15]), -1.22; in test [4] (setting [16]) it was -0.936. Besides, in [6], the fluorescence slope was -0.198 (inactive). In [7], the NADPH fluorescence slope was -2.2e-05 (inactive). In addition, the slope in [8] was 0.00419 (inactive).

Turning to `CCOC(=O)Cc1nnc(Nc2cccc(O)c2)c2ccccc12`, the cell count in [1] is 621. Besides, the inhibition in [1] was -1.7% (inactive); in test [3] it was -46.3% (inactive); in test [5], -15.1% (inactive); in test [9], -9.07% (inactive); in test [10] it was 0.504% (inactive); in [11], -8.25% (inactive). Further, the inhibition of aggregation in test [2] is -13.1% (inactive). The nuclei count in test [2] was 99.2%; in test [3] it was 131%. For the same molecule, the z-score is -1.97 in test [4] (setting [14]), 0.184 in test [4] (setting [15]) and 0.582 in test [4] (setting [16]). The figures for the fluorescence slope in test [6] and in [12] were -0.457 (inactive) and 0.0057 (inactive), respectively. For the same molecule, the NADPH fluorescence slope in test [7] is -9.4e-05 (inactive). Also, the slope in test [8] is 0.00496 (inactive). Moreover, the molecule was called inactive in test [13].

As to `C=CCn1c(SCC(=O)c2ccccc2)nnc1-c1ccc2c(c1)OCO2`, in test [1], the cell count is 728. The inhibition in [1] is -2.4% (inactive); in test [3] it was -60.6% (inactive); in test [5], -13.3% (inactive); in test [9] it was -7.63% (inactive); in [10], -8.67% (inactive); in [11], -3.99% (inactive). For the same molecule, the inhibition of aggregation in [2] was -1% (inactive). Moreover, the nuclei count in [2] was 92.4%; in test [3] it was 117%. For the same molecule, the z-score in [4] (setting [14]) turned out to be 0.143; in test [4] (setting [15]) it was 0.0826; in test [4] (setting [16]) it was 1.39. For the same molecule, the fluorescence slope was -0.528 (inactive) in [6] and 0.00674 (inactive) in test [12]. Besides, the NADPH fluorescence slope in [7] is -3.6e-05 (inactive). The slope in [8] was 0.00455 (inactive). Besides, the call in test [13] was inactive.

Take `CC(C)c1nc(NCC2CCCO2)c(C#N)c2c1COC(C)(C)C2` (configuration not stated): in test [1], the cell count was 354. Also, the inhibition in [1] is -4.5% (inactive); in test [3], -236% (inactive); in test [5] it was -8.59% (inactive); in [9], -3.7% (inactive); in test [10], 20.5% (inactive); in [11], 25.1% (inactive). In test [2], the inhibition of aggregation was 6.9% (inactive). The nuclei count in test [2] amounted to 86.9%; in test [3] it was 132%. Besides, the results for the z-score in test [4] (setting [14]), in test [4] (setting [15]) and in [4] (setting [16]) were -0.206, -0.66 and -0.111, respectively. Also, the fluorescence slope was -0.461 (inactive) in test [6] and 0.00335 (inactive) in [12]. The NADPH fluorescence slope in test [7] was -9.6e-05 (inactive). In addition, the slope in test [8] was 0.00432 (inactive). Also, in [13], the call was inactive.

As for `Cn1c(/C(C#N)=C/Nc2ccccn2)nc2ccccc21`, in test [1], the cell count turned out to be 346. The inhibition in test [1] was 4.3% (inactive); in [3], -44% (inactive); in [5], 5.26% (inactive); in [9], 2.14% (inactive); in test [10] it was -13.3% (inactive); in test [11], -19.7% (inactive). Further, the inhibition of aggregation in test [2] is -16.9% (inactive). Also, the nuclei count in test [2] is 88.4%; in test [3], 135%. Moreover, the z-score in test [4] (setting [14]) is -0.331; in test [4] (setting [15]), -0.988; in [4] (setting [16]), 1.63. In test [6], the fluorescence slope was -0.224 (inactive). Also, in [7], the NADPH fluorescence slope was -0.000107 (inactive). In addition, the slope in test [8] is 0.00613 (inactive).

In the case of `CCOC(=O)C1=C(N)c2ccccc2CC1C(C)C` (configuration not stated), the cell count in test [1] was 579. Moreover, the inhibition is 9% (inactive) in test [1]; -86.6% (inactive) in [3]; 4.72% (inactive) in test [5]; 36% (inactive) in test [9]; 17.7% (inactive) in test [10]; 26.3% (inactive) in [11]. The inhibition of aggregation in test [2] is -22.6% (inactive). The figures for the nuclei count in test [2] and in test [3] were 108% and 124%, respectively. The z-score in test [4] (setting [14]) was 2.18; in test [4] (setting [15]), -1.31; in [4] (setting [16]) it was -0.876. For the same molecule, the fluorescence slope is -0.46 (inactive) in test [6] and 0.00588 (inactive) in test [12]. For the same molecule, in test [7], the NADPH fluorescence slope was -2.5e-05 (inactive). The slope in test [8] was 0.00503 (inactive). Further, the call in test [13] was inactive.

As for `CCN(CC)CCN1C(=O)C(O)=C(C(=O)c2cccs2)C1c1ccccn1` (configuration not stated), the cell count in test [1] worked out at 503. The inhibition in test [1] is 1.8% (inactive); in test [3] it was -7.4% (inactive); in [5], -0.608% (inactive); in test [9], -9.88% (inactive); in test [10], 4.53% (inactive); in test [11], 12% (inactive). The inhibition of aggregation in test [2] is -4.1% (inactive). Further, the nuclei count in [2] was 102%; in [3], 120%. Further, the z-score was -0.956 in test [4] (setting [14]), 0.653 in test [4] (setting [15]) and -1.67 in test [4] (setting [16]). Moreover, the fluorescence slope in [6] was -0.468 (inactive); in test [12], 0.0052 (inactive). Moreover, in [7], the NADPH fluorescence slope was -0.000108 (inactive). Further, the slope in test [8] was 0.00594 (inactive). Further, in test [13], the outcome was inactive.
